# Measured values taken from PubChem BioAssay.
# Several values for one entry are separate records, joined by “and”; a condition that tells them apart may be missing. Equal entries are not always repeated. Inconclusive results are not listed. Activity calls are given as the source filed them.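 Rule for the calls, unless noted: active = normalized viability below 100% at a tested concentration; inactive = the rest.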
# Columns and labels:
# [1] = viability loss in pontine glioma line – cell-based, SU-DIPG-XXV, MIPE5.0, CellTiter-Glo, qHTS, dose response (AID 1347065; cut-off not given, nearly all actives have AC50 up to about 26 µM;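 note: cells exposed to compound for 48 hours before ATP readout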); conditions: CellTiter-Glo ATP luminescence
# [2] = SU-DIPG-VI glioma cell viability, MIPE4.0 library, CellTiter-Glo luminescence, qHTS (AID 1347066; cut-off not given, nearly all actives have AC50 up to about 30 µM;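 note: cells exposed to compound for 48 hours before readout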); conditions: CellTiter-Glo ATP luminescence
# [3] = JHH-DIPG-1 glioma cell viability, MIPE5.0 library, CellTiter-Glo luminescence, qHTS (AID 1347067; cut-off not given, nearly all actives have AC50 up to about 26 µM;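 note: cells exposed to compound for 48 hours before readout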); conditions: JHH-DIPG-1 glioma viability, CellTiter-Glo ATP luminescence
# [4] = SU-DIPG-XXV glioma cell viability, MIPE5.0 library, qHTS (AID 1347068; cut-off not given, nearly all actives have IC50 up to about 30 µM)
# [5] = modifiers of HSF1 nuclear foci, imaging, Selleck Cancer Library (AID 1347162; in the data active = plate-normalised HSF1 focus index below about 0.46); conditions: human cells, at 10 µM; SSMD: measured here: HSF1 foci SSMD mean; cell count: measured here: cell number; plate-normalised HSF1 focus index: stronger effect = lower value
# [6] = survival rescue of mitochondrial mutant cells in low glucose, primary screen, MELAS cybrids, Rieske KO mouse fibroblasts, CellTiter-Glo (AID 1508586;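 active = mean z-score across replicates of 1.96 or higher in either the MELAS or the Rieske mutant cell line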;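 note: z relative to plate mean and SD of compound and empty wells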)
# [7] = ovarian cancer cell viability with rucaparib, profiling panel, oncology-focused library, rucaparib conditional (AID 1508598); conditions: patient-derived ovarian cancer cells, CellTiter-Glo viability, 144 h, stronger effect = lower value
# [8] = biological target: NAD(+) hydrolase SARM1 (Homo sapiens) (UniProt Q6SZW1); assay: SARM1 TIR NADase inhibitors, cell lysate, NAD-Glo luminescence (AID 1508614;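 active = compound whose remaining NAD level is above about 45 nM, limit read from the data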;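 note: higher remaining NAD means stronger inhibition of SARM1 NADase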); conditions: SAM-TIR HEK293T lysate NADase, at 1 µM, stronger effect = higher value
# Sequence of NAD(+) hydrolase SARM1 (Homo sapiens) (Q6SZW1 whole entry, looked up): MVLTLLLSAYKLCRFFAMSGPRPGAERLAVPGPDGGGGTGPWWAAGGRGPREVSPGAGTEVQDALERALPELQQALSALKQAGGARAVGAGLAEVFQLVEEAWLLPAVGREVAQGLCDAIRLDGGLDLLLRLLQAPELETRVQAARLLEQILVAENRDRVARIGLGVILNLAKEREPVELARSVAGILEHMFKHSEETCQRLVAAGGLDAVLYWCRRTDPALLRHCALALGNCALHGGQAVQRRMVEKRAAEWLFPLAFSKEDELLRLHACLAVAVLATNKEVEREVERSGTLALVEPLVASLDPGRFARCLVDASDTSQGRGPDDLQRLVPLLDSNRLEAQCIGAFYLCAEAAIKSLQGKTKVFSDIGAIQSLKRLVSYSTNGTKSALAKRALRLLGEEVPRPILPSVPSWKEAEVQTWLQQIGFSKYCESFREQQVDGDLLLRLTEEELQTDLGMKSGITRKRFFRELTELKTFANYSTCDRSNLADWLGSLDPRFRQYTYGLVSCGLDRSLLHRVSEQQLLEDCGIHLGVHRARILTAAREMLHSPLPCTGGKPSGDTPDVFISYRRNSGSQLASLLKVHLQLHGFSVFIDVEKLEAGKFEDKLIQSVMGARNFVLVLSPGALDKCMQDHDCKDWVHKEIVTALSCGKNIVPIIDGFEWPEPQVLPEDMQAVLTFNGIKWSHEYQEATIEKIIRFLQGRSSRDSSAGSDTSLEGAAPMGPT
# [9] = viability rescue of complex I mutant cybrids, primary screen, cell-based, galactose medium, ATP luminescence (AID 1645843;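 active = z-score of at least 1.8 in each of two replicates, scored against plate mean and spread of sample wells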;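 note: positive z means more ATP and so rescue of galactose-driven cybrid death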); conditions: complex I mutant cybrid cells, 72 h, stronger effect = higher value
# [10] = LFS_MB_P medulloblastoma growth inhibition, cell-based, chromothripsis tumors, cisplatin or BGB combos (AID 1671449; in the data active = inhibition above about 80%;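 note: cells exposed for 96 hours; 0% = vehicle DMSO and 100% = killing by high DMSO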); conditions: LFS_MB_P medulloblastoma cells
# [11] = HDN33 neuroblastoma growth inhibition, cell-based, chromothripsis tumors, cisplatin or BGB combos (AID 1671450; in the data active = inhibition above about 80%;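 note: cells exposed to compound for four days; 0% = vehicle DMSO and 100% = cell killing by high DMSO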); conditions: HDN33 neuroblastoma cells, stronger effect = higher value
# [12] = ICB984 medulloblastoma cell growth inhibition, synergistic combos for chromothripsis tumors, cisplatin or BGB combos (AID 1671451; call rule not given here;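 note: cells exposed for 96 hours before readout; 0% = vehicle DMSO and 100% = killing by high DMSO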); conditions: ICB984 medulloblastoma cells, drug combinations, stronger effect = higher value
# [13] = LFS_MB_1R medulloblastoma cell growth inhibition, synergistic combos for chromothripsis tumors, cisplatin or BGB combos (AID 1671452; in the data active = inhibition above about 80%;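 note: cells exposed for 96 hours before readout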); conditions: LFS_MB_1R medulloblastoma cells, stronger effect = higher value
# [14] = HTB85 osteosarcoma cell growth inhibition, synergistic combos for chromothripsis tumors, BGB or cisplatin IC20 combos (AID 1671453; in the data active = inhibition above about 80%;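 note: cells exposed for 96 hours before readout; 0% = vehicle DMSO and 100% = high DMSO killing control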); conditions: HTB85 osteosarcoma cells, drug combinations, stronger effect = higher value
# [15] = CRL2098 osteosarcoma cell growth inhibition, synergistic combos for chromothripsis tumors, BGB or cisplatin IC20 combos (AID 1671454; in the data active = inhibition above about 80%;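 note: cells exposed for 96 h before readout; 0% = vehicle DMSO and 100% = killing by high DMSO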); conditions: CRL2098 osteosarcoma cells, drug combinations, stronger effect = higher value
# [16] = HD-MB03 medulloblastoma cell growth inhibition, synergistic combos for chromothripsis tumors, BGB or cisplatin IC20 combos (AID 1671455; in the data active = inhibition above about 83%;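 note: 0% = vehicle DMSO and 100% = high DMSO as cytotoxic control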); conditions: HD-MB03 medulloblastoma cells, stronger effect = higher value
# [17] = measured here: combination with BGB IC40, at 0.05 µM
smiles,measurement,setting,value
Cn1nnc2c(C(N)=O)ncn2c1=O,outcome,[1],inactive
same,outcome,[2],inactive
same,outcome,[3],inactive
same,outcome,[4],inactive
same,SSMD,[5],1.56
same,cell count,[5],7070
same,plate-normalised HSF1 focus index,[5],1.09 (inactive)
same,z-score,"[6]; MELAS cybrid survival, CellTiter-Glo 48 h, stronger effect = higher value",-0.452 (inactive) and 0.68 (inactive) and -0.709 (inactive)
same,z-score,"[6]; Rieske KO mouse fibroblast survival, CellTiter-Glo 72 h",0.371 and -0.0371 and -0.913
same,viability,"[7]; at 0.000305 µM, OCI-C5x cells, with rucaparib 10 µM, 100% = cells with rucaparib alone",103% (inactive)
same,viability,"[7]; at 0.000305 µM, OCI-C5x cells, without rucaparib",108% (inactive)
same,viability,"[7]; at 0.000305 µM, OCI-P5x cells, with rucaparib 20 µM, 100% = cells with rucaparib alone",91% (active)
same,viability,"[7]; at 0.000305 µM, OCI-P5x cells, without rucaparib",88.3% (active)
same,viability,"[7]; at 0.00122 µM, OCI-C5x cells, with rucaparib 10 µM, 100% = cells with rucaparib alone",103% (inactive)
same,viability,"[7]; at 0.00122 µM, OCI-C5x cells, without rucaparib",109% (inactive)
same,viability,"[7]; at 0.00122 µM, OCI-P5x cells, with rucaparib 20 µM, 100% = cells with rucaparib alone",108% (inactive)
same,viability,"[7]; at 0.00122 µM, OCI-P5x cells, without rucaparib",98.5% (active)
same,viability,"[7]; at 0.00488 µM, OCI-C5x cells, with rucaparib 10 µM, 100% = cells with rucaparib alone",113% (inactive)
same,viability,"[7]; at 0.00488 µM, OCI-C5x cells, without rucaparib",110% (inactive)
same,viability,"[7]; at 0.00488 µM, OCI-P5x cells, with rucaparib 20 µM, 100% = cells with rucaparib alone",110% (inactive)
same,viability,"[7]; at 0.00488 µM, OCI-P5x cells, without rucaparib",101% (inactive)
same,viability,"[7]; at 0.0195 µM, OCI-C5x cells, with rucaparib 10 µM, 100% = cells with rucaparib alone",118% (inactive)
same,viability,"[7]; at 0.0195 µM, OCI-C5x cells, without rucaparib",108% (inactive)
same,viability,"[7]; at 0.0195 µM, OCI-P5x cells, with rucaparib 20 µM, 100% = cells with rucaparib alone",106% (inactive)
same,viability,"[7]; at 0.0195 µM, OCI-P5x cells, without rucaparib",106% (inactive)
same,viability,"[7]; at 0.0781 µM, OCI-C5x cells, with rucaparib 10 µM, 100% = cells with rucaparib alone",102% (inactive)
same,viability,"[7]; at 0.0781 µM, OCI-C5x cells, without rucaparib",101% (inactive)
same,viability,"[7]; at 0.0781 µM, OCI-P5x cells, with rucaparib 20 µM, 100% = cells with rucaparib alone",112% (inactive)
same,viability,"[7]; at 0.0781 µM, OCI-P5x cells, without rucaparib",104% (inactive)
same,viability,"[7]; at 0.313 µM, OCI-C5x cells, with rucaparib 10 µM, 100% = cells with rucaparib alone",101% (inactive)
same,viability,"[7]; at 0.313 µM, OCI-C5x cells, without rucaparib",104% (inactive)
same,viability,"[7]; at 0.313 µM, OCI-P5x cells, with rucaparib 20 µM, 100% = cells with rucaparib alone",111% (inactive)
same,viability,"[7]; at 0.313 µM, OCI-P5x cells, without rucaparib",109% (inactive)
same,viability,"[7]; at 1.25 µM, OCI-C5x cells, with rucaparib 10 µM, 100% = cells with rucaparib alone",108% (inactive)
same,viability,"[7]; at 1.25 µM, OCI-C5x cells, without rucaparib",90.4% (active)
same,viability,"[7]; at 1.25 µM, OCI-P5x cells, with rucaparib 20 µM, 100% = cells with rucaparib alone",106% (inactive)
same,viability,"[7]; at 1.25 µM, OCI-P5x cells, without rucaparib",110% (inactive)
same,viability,"[7]; at 5 µM, OCI-C5x cells, with rucaparib 10 µM, 100% = cells with rucaparib alone",96.4% (active)
same,viability,"[7]; at 5 µM, OCI-C5x cells, without rucaparib",92.7% (active)
same,viability,"[7]; at 5 µM, OCI-P5x cells, with rucaparib 20 µM, 100% = cells with rucaparib alone",95.5% (active)
same,viability,"[7]; at 5 µM, OCI-P5x cells, without rucaparib",114% (inactive)
same,remaining NAD,[8],10 nM (inactive)
same,z-score,[9],-0.305 (inactive) and -0.09 (inactive) and 0.155 (inactive)
same,inhibition,"[10]; at 0.5 µM, stronger effect = higher value",-17.4% (inactive) and 18.8% (inactive)
same,inhibition,"[10]; measured here: combination with BGB IC20, at 0.005 µM",-10.2% and -21.6%
same,inhibition,"[10]; measured here: combination with BGB IC40, at 0.005 µM",14.1% and -10.5%
same,inhibition,[10]; [17],2.17% and -11.4%
same,inhibition,"[10]; measured here: combination with cisplatin, at 0.5 µM, stronger effect = higher value",-29.5% and 9.38%
same,inhibition,"[10]; measured here: combination with cisplatin, at 5 µM, stronger effect = higher value",-24.1% and -22.5%
same,inhibition,"[11]; BGB combo, at 5 µM",22.2% and -9.06%
same,inhibition,[11]; at 0.5 µM,13.3% (inactive) and -1.85% (inactive)
same,inhibition,"[11]; cisplatin combo, at 5 µM",6.08% and -19.1%
same,inhibition,"[11]; measured here: with BGB IC20 combination, at 0.5 µM",17.6% and 6.04%
same,inhibition,"[11]; measured here: with cisplatin IC20 combination, at 0.5 µM",10.1% and -5.64%
same,inhibition,"[11]; single agent, at 5 µM",14.8% and -8.19%
same,inhibition,"[12]; BGB IC20 combo, at 0.005 µM",-9.22% and 1.55%
same,inhibition,"[12]; BGB IC40 combo, at 0.005 µM",-2.52% and -17.2%
same,inhibition,"[12]; BGB IC40 combo, at 0.05 µM",-13.6% and -3.32%
same,inhibition,[12]; at 0.5 µM,-14.5% (inactive) and -3.73% (inactive)
same,inhibition,"[12]; cisplatin combo, at 0.05 µM",-17.6% and -3.32%
same,inhibition,"[12]; cisplatin combo, at 0.5 µM",-0.899% and 2.38%
same,inhibition,"[12]; cisplatin combo, at 5 µM",-10.6% and -15.5%
same,inhibition,"[12]; measured here: 5 uM single agent, at 5 µM",10.8% and -28.4%
same,inhibition,[13]; at 0.5 µM,-13.9% (inactive) and 3.35% (inactive)
same,inhibition,[13]; [17],-9.42% and 8.49%
same,inhibition,"[13]; measured here: combination with cisplatin, at 0.5 µM",-8.99% and 3.26%
same,inhibition,"[13]; measured here: combination with cisplatin, at 5 µM",-56.8% and -3.5%
same,inhibition,[14]; at 0.5 µM,6.66% (inactive) and -23.3% (inactive)
same,inhibition,"[14]; measured here: with BGB IC20, at 0.5 µM",9.09% and -44.6%
same,inhibition,"[14]; measured here: with BGB IC20, at 5 µM",6.52% and -4.64%
same,inhibition,"[14]; measured here: with cisplatin IC20, at 0.5 µM",-3.99% and -22.6%
same,inhibition,"[14]; measured here: with cisplatin IC20, at 5 µM",-15.9% and 29.4%
same,inhibition,"[14]; single agent, at 5 µM",7.64% and -1.96%
same,inhibition,[15]; at 0.5 µM,-9.21% (inactive) and -17.1% (inactive)
same,inhibition,"[15]; measured here: combination with BGB at IC20, at 0.5 µM",-17.8% and -2.5%
same,inhibition,"[15]; measured here: combination with cisplatin at IC20, at 0.5 µM",7.75% and -28.9%
same,inhibition,[16]; at 0.5 µM,-0.81% (inactive) and -5.74% (inactive)
same,inhibition,"[16]; measured here: combo with BGB at IC20, at 0.5 µM",-12.4% and -6.59%
same,inhibition,"[16]; measured here: combo with cisplatin at IC20, at 0.5 µM",4.26% and -10.3%
